Measurements published in PubChem BioAssay (NCI).
About 83,000 compounds went through this panel and 20% of them were active in at least one assay; those are over-represented in the sample as a whole.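 48-hour exposure, single concentration, 96-well plates; percent growth endpoint where 0 means no net growth. Active: below 10.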 The source made the active and inactive calls.

test system: PC-3 prostate; assay: NCI-60 one-dose screen, 48 h (100 = growth as untreated, 0 = no growth, -100 = all killed); conditions: 10 µM unless noted

SMILES	growth
C#C[C@]1(O)CC[C@H]2[C@@H]3CC=C4c5sc(Nc6cc(C)cc(C)c6)nc5CC[C@]4(C)[C@H]3CC[C@@]21C	-8.26% (active)
CCCC[n+]1ccc(SCC(=O)n2ccc3ccccc32)c2ccccc21	90.9% (inactive)
CC(C)(C)c1cc(NC(=O)Nc2ccc(-c3cn4c5c(sc4n3)CCc3cn(CCCN4CCCCC4)cc3-5)cc2)no1	-74.8% (active)
CCCCCCNC(=O)Oc1ccc(/C(=C(/C)c2ccc(OC)cc2)c2ccc(OCCN3CCCCCC3)cc2)cc1	24.5% (inactive)
Cn1cc(-c2cc3ncnc(Nc4ccc(CC(=O)Nc5nc(C(C)(C)C)cs5)cc4)c3s2)cn1	41.4% (inactive)
O=C(CCCCCC/C=C\c1csc(Br)n1)NO	82% (inactive)
COc1ccc(C(=O)c2c(N)c(C#N)cn2-c2ccc(Cl)cc2Cl)cc1	95.7% (inactive)
Cc1ccc2c(n1)C(=O)C(Cl)=C(Nc1cccc(C(F)(F)F)c1)C2=O	69.6% (inactive)
O=C1[C@H]2Cc3c([nH]c4ccccc34)[C@H](c3ccc(Cl)cc3)N2C(=O)CN1C1CCN(CC2CCCCC2)CC1	52.9% (inactive)
COc1ccc(/C=N/NC(=O)c2c(N)nn(C)c2Nc2ccccc2)cc1	55.9% (inactive)
Fc1ccc2nc(-c3cnn4cccnc34)sc2c1	84.3% (inactive)
O=C(/C=C/c1cccc(F)c1)c1cccc(OCCCCOc2cccc(C(=O)/C=C/c3cccc(F)c3)c2)c1	97.6% (inactive)
O=C(COc1ccc(/C=C2\C(=O)Nc3ccc(Cl)cc32)cc1)Nc1ccc(Cl)cc1	41.7% (inactive)
O=C(Nc1cccc(Cl)c1)Nc1nc2cc([N+](=O)[O-])ccc2o1	29.8% (inactive)
COc1ccc(NC(=O)CCCCCCNC(=O)C(O)(O)C(F)(F)F)cc1	52.7% (inactive)
CC(=O)N(O)CCCCCNC(=O)CCC(=O)N(O)CCCCCNC(=O)CCC(=O)N(O)CCCCCN(CCCCCCCCCC[P+](c1ccccc1)(c1ccccc1)c1ccccc1)CCCCCCCCCC[P+](c1ccccc1)(c1ccccc1)c1ccccc1	19.6% (inactive)
Cc1cc(Br)ccc1-n1cc(C#N)c(N)c1C(=O)c1ccc(Br)cc1	103% (inactive)
CN(C)S(=O)(=O)c1ccc(-c2nc(C(Cl)Cl)nc3cc(-c4ccccc4)nn23)cc1	87.7% (inactive)

SMILES	growth
CN1CCN(c2ccc(Nc3nc(NCCNC(=O)c4ccc(F)cc4)c4sccc4n3)cc2)CC1	72.2% (inactive)
O=[N+]([O-])c1ccc(NC(=S)NNC(=S)Nc2ccc(Br)cc2)cc1	75.3% (inactive)
C/C(=N\NC(=O)/C=C/CC(=O)O)c1nnn(-c2ccc([N+](=O)[O-])cc2)c1C	94.7% (inactive)
CN1CCN(c2ccc(Nc3nc(NCCCNS(=O)(=O)c4ccc(F)cc4)c4sccc4n3)cc2)CC1	60.5% (inactive)
N#CC1=C2NCCCNc3oc(nc3C#N)Cc3ccccc3CC(=N1)O2	91.9% (inactive)
COc1ccccc1/C=C1\Oc2ccc(O)c(O)c2C1=O	98.7% (inactive)
COc1ccc(NC2=C(Br)C(=O)C(C)=C(C)C2=O)cc1OC	69.7% (inactive)
O=C(Nc1ccc(N=Cc2c(O)[nH]c3ccccc23)cc1)Nc1ccc(S(=O)(=O)Nc2ncccn2)cc1	94.1% (inactive)
NC(=O)c1c(NC(=O)c2ccc(C(F)(F)F)cc2)sc2c1CCC(=O)C2	-6.96% (active)
O=C(/C=C/c1cccc(Br)c1)c1cccc(OCCCCOc2cccc(C(=O)/C=C/c3cccc(Br)c3)c2)c1	104% (inactive)
O=C(CCCCCCNC(=O)c1csc(Br)n1)NO	47.4% (inactive)
CC1CC(=O)C2=C(C1)Nc1ccc(Br)cc1CC2c1c[nH]c2ccc(Br)cc12 (stereo unspecified)	31.3% (inactive)
C#CCN(C)CCCOc1ccc(NCc2ccc(C(=O)NO)cc2)cc1Cl	29.4% (inactive)
CC(=O)Nc1nc(C)c(-c2csc(Nc3ccccc3)n2)s1	31.8% (inactive)
Cc1csc(/N=C(N)/N=C(\N)c2cccc(C#N)c2)n1	77.4% (inactive)
Clc1cccc(/C=N/Nc2nc(N/N=C/c3cccc(Cl)c3)nc(N3CCCCC3)n2)c1	76% (inactive)
O=C1[C@H]2Cc3c([nH]c4ccccc34)[C@H](c3ccc(Br)cc3)N2C(=O)CN1C1CCN(CC2CCCCC2)CC1	60.2% (inactive)
Cc1[nH]c(C(=O)Nc2ccc(C(=O)NCC3CCNCC3)cc2OC(C)C)c(Cl)c1Cl	61.6% (inactive)
